Assay results from PubChem BioAssay.
The list shows a part of the results. Calls of active or inactive are those of the source. Unless noted, no stated cut-off is given here; in the data, active means inhibition above about 14%; inactive means the rest.

Tests used:
[1] = test system: Fam108b (Abhd17b) serine hydrolase [Mus musculus]; assay: inhibition of Fam108b (Abhd17b) hydrolase – biochemical, fluorescence polarization, triplicate, counter-screen for RBBP9 inhibitor project, confirmation (AID 1978;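 active means inhibition above a limit from the primary screen, the mean over all compounds plus 3 SD, cut at about 19% in these data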;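 further: 0% = median of active Fam108b wells and 100% = catalytically dead S170A mutant; inhibitors free the probe so polarization falls as inhibition rises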); conditions: recombinant Fam108b, FP-Rh probe fluorescence polarization; at 9.51 µM; hits give high values
[2] = molecular target: Bcl-2-like protein 1 (Homo sapiens) (UniProt Q07817); assay: Bcl-xL BH3-peptide displacement, hit confirmation – biochemical, fluorescence polarization, counter-screen for MCL1 inhibitor project (AID 2166;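 active means inhibition above a cutoff equal to the mean inhibition of all tested compounds plus 3 SD, cut at about 30% in these data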); conditions: GST-Bcl-xL / FITC-Bim BH3 peptide FP binding; at 10.9 µM; hits give high values
Sequence of Bcl-2-like protein 1 (Homo sapiens) (Q07817 whole entry, looked up): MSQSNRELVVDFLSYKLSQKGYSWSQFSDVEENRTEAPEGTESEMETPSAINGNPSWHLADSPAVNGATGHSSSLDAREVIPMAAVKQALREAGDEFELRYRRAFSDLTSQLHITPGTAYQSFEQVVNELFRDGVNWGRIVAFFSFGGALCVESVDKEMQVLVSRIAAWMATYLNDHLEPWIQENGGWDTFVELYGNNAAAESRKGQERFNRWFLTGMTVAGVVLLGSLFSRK

[3] = molecular target: Induced myeloid leukemia cell differentiation protein Mcl-1 (Homo sapiens) (UniProt Q07820); assay: MCL1-BIM peptide interaction disruptors – biochemical, fluorescence polarization, triplicate, confirmation (AID 2168;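 active means inhibition above the average of all tested compounds plus 3 SD, cut at about 40% in these data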;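 further: 0% = DMSO wells and 100% = unlabeled Bim-BH3 control peptide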); conditions: GST-MCL1 / FITC-Bim-BH3 fluorescence polarization; at 10.9 µM; hits give high values
Sequence of Induced myeloid leukemia cell differentiation protein Mcl-1 (Homo sapiens) (Q07820 whole entry, looked up): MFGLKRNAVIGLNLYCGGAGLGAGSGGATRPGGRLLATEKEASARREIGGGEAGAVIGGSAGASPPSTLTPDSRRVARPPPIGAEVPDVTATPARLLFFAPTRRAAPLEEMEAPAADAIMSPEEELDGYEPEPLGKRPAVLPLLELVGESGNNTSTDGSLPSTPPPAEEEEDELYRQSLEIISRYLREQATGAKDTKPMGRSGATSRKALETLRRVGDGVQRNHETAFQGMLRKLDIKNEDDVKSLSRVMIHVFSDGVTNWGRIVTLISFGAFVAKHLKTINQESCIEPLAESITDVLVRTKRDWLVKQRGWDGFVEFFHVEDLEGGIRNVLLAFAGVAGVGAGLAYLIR

[4] = molecular target: Platelet-activating factor acetylhydrolase (Homo sapiens) (UniProt Q13093); assay: inhibition of plasma PAF acetylhydrolase – biochemical, fluorescence polarization, human, confirmation (AID 463230;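 active means mean inhibition of the triplicate above the hit cutoff set for the earlier primary screen, cut at about 25% in these data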;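 further: 0% = enzyme with DMSO and 100% = wells lacking pPAFAH enzyme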); conditions: recombinant pPAFAH, FP-Rh probe fluorescence polarization; at 3.39 µM; hits give high values
Sequence of Platelet-activating factor acetylhydrolase (Homo sapiens) (Q13093 whole entry, looked up): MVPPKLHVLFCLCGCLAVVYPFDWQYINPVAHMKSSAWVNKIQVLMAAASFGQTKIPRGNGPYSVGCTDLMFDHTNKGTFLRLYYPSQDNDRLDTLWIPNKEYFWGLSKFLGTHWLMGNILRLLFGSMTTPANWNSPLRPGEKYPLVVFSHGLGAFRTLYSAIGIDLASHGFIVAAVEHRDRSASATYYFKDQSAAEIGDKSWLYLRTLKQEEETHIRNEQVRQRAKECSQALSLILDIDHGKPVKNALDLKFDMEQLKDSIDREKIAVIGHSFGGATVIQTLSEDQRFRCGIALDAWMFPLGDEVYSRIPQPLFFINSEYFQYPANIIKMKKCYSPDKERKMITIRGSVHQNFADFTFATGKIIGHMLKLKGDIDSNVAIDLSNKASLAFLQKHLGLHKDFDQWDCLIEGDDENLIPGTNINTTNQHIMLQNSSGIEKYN

[5] = test system: HIV-1 integrase (multimerization); assay: stimulation of HIV-1 integrase oligomerization – biochemical, TR-FRET, counter-screen for LEDGF/p75 integration inhibitor project (AID 1053131; in the data active means activation above about 8.9%); conditions: TR-FRET HIV-1 integrase multimerization, at 7.7 µM, hits give high values
[6] = compounds disturbing TR-FRET signal readout – biochemical, HIV-1 IN multimerization, artefact control for LEDGF/p75-dependent integration inhibitor project, confirmation (AID 1053135;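 active means inhibition above the mean over all tested compounds plus 3 SD, which no compound reached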;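 further: 0% = integrase with antibodies and DMSO and 100% = antibodies without integrase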); conditions: TR-FRET optical interference counterscreen, at 7.7 µM, hits give high values
[7] = test system: HIV-1 integrase / human LEDGF/p75 complex; assay: blockers of LEDGF/p75-dependent integrase activity – biochemical, TR-FRET, confirmation (AID 1053136); conditions: TR-FRET LEDGF/p75-dependent HIV-1 integration, at 3.7 µM, hits give high values
[8] = molecular target: Protein phosphatase methylesterase 1 (Homo sapiens) (UniProt Q9Y570); assay: human PME-1 methylesterase inhibition confirmation – biochemical, fluorescence polarization, FP-Rh probe, triplicate (AID 2171;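 active means inhibition above the hit cutoff set in the earlier primary screen, cut at about 27% in these data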;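 further: 0% = enzyme with DMSO and 100% = wells lacking PME-1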); conditions: recombinant PME-1, FP-Rh probe fluorescence polarization; at 5.9 µM; hits give high values
Sequence of Protein phosphatase methylesterase 1 (Homo sapiens) (Q9Y570 whole entry, looked up): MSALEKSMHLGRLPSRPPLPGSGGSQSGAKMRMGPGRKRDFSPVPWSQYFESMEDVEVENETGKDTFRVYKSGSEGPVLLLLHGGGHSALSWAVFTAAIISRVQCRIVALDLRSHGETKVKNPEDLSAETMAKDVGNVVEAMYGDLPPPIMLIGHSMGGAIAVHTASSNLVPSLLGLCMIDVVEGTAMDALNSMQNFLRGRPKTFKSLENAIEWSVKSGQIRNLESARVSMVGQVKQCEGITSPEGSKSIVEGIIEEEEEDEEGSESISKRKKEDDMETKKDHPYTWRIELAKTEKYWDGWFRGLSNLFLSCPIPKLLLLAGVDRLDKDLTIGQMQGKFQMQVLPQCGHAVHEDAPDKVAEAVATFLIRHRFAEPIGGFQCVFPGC

[9] = suppression of KLF5 promoter-driven luciferase – DLD-1 cells, luminescence, confirmation (AID 1834;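 active means inhibition above a set limit taken from the earlier primary screen, cut at about 63% in these data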;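 further: 0% = DMSO wells and 100% = LY294002 at 200 µM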); conditions: DLD-1 KLF5 promoter firefly luciferase reporter, at 4 µM, hits give high values
[10] = IEC-6 intestinal cell killing – luminescence, triplicate, cytotoxicity control for KLF5 inhibitor project (AID 1905; in the data active means inhibition above about 23%;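 further: cells exposed to compounds for 48 hours before viability read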); conditions: IEC-6 rat intestinal cells, viability luminescence; at 4 µM; hits give high values
[11] = molecular target: Glutathione S-transferase omega-1 (Homo sapiens) (UniProt P78417); assay: recombinant GSTO1 blockers, retest – biochemical, fluorescence polarization, triplicate, counter-screen for RBBP9 inhibitor project, confirmation (AID 2176;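 active means inhibition above the primary screen's cutoff, its mean inhibition plus 3 SD, cut at about 35% in these data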;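 further: loss of polarization as inhibitors block binding of rhodamine sulfonate ester activity probe; 0% = GSTO1 with DMSO and 100% = wells lacking GSTO1 enzyme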); conditions: recombinant GSTO1, probe fluorescence polarization; at 5.96 µM; hits give high values
Sequence of Glutathione S-transferase omega-1 (Homo sapiens) (P78417 whole entry, looked up): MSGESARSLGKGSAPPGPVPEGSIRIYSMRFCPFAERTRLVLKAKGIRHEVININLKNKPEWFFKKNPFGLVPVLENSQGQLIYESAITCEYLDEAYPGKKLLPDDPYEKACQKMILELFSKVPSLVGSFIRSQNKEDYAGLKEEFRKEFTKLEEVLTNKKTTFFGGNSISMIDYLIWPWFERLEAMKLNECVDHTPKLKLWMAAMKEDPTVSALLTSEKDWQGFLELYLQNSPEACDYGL

[12] = reduced OD of T4-infected AddAB+ E. coli – absorbance, E. coli V3065, T4 phage, triplicate, AddAB inhibitor project, confirmation (AID 488942;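 active means mean inhibition above a set limit taken from the earlier primary screen, cut at about 13% in these data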;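 further: higher means less bacterial growth since AddAB block lets phage replicate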); conditions: E. coli V3065 expressing H. pylori AddAB, at 11.9 µM, hits give high values, T4 phage with gene 2 nonsense mutations
[13] = reduced OD of phage-infected RecBCD+ V66 E. coli – absorbance, mutant T4 phage, counter-screen for AddAB inhibitor project (AID 488955;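 active means mean inhibition above the mean of solvent-only control wells plus 3 SD, cut at about 4% in these data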;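 further: optical density read after an 18 h incubation at 37 °C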); conditions: OD growth, at 11.9 µM, hits give high values
[14] = bacterial growth inhibitors – absorbance, counter-screen for AddAB inhibitor project, confirmation (AID 488956; in the data active means inhibition above about 25%); conditions: bacterial viability, absorbance (AddAB counterscreen); at 11.9 µM; hits give high values
[15] = reduced OD of V66 E. coli with T4 gene 2 phage – absorbance, RecBCD inhibitor project, confirmation (AID 651982;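 active means mean inhibition over triplicates exceeding the hit threshold derived in the original primary screen, cut at about 11% in these data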); conditions: E. coli V66 + T4 2- phage, growth OD; at 11.9 µM; hits give high values
[16] = bacterial growth inhibition – absorbance, high throughput, counter-screen for RecBCD inhibitor project (AID 651983; in the data active means inhibition above about 20%;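 further: E. coli strain V66 grown with compound alone and no phage infection; 0% = bacteria with DMSO vehicle only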); conditions: E. coli viability, absorbance (OD) growth; at 11.9 µM; hits give high values
[17] = reduced optical density, T4-challenged addAB+ bacteria – absorbance, E. coli V3065, T4 phage, counter-screen for RecBCD inhibitor project, confirmation (AID 651984;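 active means mean inhibition above the solvent-only control wells' mean plus 3 SD, cut at about 22% in these data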;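 further: higher means less bacterial growth from phage killing when AddAB is blocked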); conditions: E. coli expressing H. pylori AddAB + T4 phage, OD growth; at 11.9 µM; hits give high values; gene 2 mutant T4, recBCD-deleted host
[18] = molecular target: Oxysterols receptor LXR-beta (Homo sapiens) (UniProt P55055); assay: nonspecific reporter activation via LXR – cell-based, luminescence, HEK293, H. contortus campaign, counter-screen for hcDAF-12 agonist project, confirmation (AID 743027;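 active means mean percent activation of the reporter above a cutoff set as the average over tested compounds plus their standard deviation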); conditions: HEK293 Gal4-LXR tk-luc reporter, 24 h, at 6.8 µM, hits give high values, normalized: DMSO 0%, positive control 100%
Sequence of Oxysterols receptor LXR-beta (Homo sapiens) (P55055 whole entry, looked up, the tested form may be a part): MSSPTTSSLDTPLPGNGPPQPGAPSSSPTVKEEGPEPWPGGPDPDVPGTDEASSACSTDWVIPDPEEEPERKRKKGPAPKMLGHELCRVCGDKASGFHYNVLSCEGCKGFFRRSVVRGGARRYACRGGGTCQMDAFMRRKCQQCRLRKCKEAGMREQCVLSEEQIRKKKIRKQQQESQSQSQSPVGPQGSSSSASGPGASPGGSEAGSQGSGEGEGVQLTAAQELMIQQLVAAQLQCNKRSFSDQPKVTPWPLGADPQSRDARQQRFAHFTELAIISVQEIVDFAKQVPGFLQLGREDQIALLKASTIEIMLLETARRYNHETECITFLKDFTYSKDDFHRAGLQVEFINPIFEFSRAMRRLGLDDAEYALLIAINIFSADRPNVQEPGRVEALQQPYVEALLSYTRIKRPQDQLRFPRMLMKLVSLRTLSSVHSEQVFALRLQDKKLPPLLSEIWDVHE

[19] = test system: Nuclear hormone receptor DAF-12 (Haemonchus contortus); assay: hcDAF-12 luciferase reporter activation, retest – cell-based, luminescence, HEK293, lit1-tk-luc, triplicate, confirmation (AID 743032;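 active means mean activation across triplicate tests above the threshold derived from the earlier primary screen, cut at about 5.5% in these data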;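 further: 0% = DMSO only wells and 100% = 3 µM Δ7-dafachronic acid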); conditions: HEK293 hcDAF-12 lit1-tk-luc reporter, at 6.8 µM, hits give high values, % of Δ7-dafachronic acid response
[20] = molecular target: Nuclear receptor coactivator 1 (Homo sapiens) (UniProt Q15788); assay: NCOA1 GAL4-fusion reporter inhibition – cell-based, luminescence, quadruplicate, confirmation (AID 588820;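 active means mean inhibition above 46.68%, the untreated control wells mean plus 3 SD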;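 further: 0% = DMSO wells and 100% = gossypol 36 µM treated wells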); conditions: HEK293 GAL4-SRC1 luciferase reporter, at 3.6 µM, hits give high values
Sequence of Nuclear receptor coactivator 1 (Homo sapiens) (Q15788 whole entry, looked up, the tested form may be a part): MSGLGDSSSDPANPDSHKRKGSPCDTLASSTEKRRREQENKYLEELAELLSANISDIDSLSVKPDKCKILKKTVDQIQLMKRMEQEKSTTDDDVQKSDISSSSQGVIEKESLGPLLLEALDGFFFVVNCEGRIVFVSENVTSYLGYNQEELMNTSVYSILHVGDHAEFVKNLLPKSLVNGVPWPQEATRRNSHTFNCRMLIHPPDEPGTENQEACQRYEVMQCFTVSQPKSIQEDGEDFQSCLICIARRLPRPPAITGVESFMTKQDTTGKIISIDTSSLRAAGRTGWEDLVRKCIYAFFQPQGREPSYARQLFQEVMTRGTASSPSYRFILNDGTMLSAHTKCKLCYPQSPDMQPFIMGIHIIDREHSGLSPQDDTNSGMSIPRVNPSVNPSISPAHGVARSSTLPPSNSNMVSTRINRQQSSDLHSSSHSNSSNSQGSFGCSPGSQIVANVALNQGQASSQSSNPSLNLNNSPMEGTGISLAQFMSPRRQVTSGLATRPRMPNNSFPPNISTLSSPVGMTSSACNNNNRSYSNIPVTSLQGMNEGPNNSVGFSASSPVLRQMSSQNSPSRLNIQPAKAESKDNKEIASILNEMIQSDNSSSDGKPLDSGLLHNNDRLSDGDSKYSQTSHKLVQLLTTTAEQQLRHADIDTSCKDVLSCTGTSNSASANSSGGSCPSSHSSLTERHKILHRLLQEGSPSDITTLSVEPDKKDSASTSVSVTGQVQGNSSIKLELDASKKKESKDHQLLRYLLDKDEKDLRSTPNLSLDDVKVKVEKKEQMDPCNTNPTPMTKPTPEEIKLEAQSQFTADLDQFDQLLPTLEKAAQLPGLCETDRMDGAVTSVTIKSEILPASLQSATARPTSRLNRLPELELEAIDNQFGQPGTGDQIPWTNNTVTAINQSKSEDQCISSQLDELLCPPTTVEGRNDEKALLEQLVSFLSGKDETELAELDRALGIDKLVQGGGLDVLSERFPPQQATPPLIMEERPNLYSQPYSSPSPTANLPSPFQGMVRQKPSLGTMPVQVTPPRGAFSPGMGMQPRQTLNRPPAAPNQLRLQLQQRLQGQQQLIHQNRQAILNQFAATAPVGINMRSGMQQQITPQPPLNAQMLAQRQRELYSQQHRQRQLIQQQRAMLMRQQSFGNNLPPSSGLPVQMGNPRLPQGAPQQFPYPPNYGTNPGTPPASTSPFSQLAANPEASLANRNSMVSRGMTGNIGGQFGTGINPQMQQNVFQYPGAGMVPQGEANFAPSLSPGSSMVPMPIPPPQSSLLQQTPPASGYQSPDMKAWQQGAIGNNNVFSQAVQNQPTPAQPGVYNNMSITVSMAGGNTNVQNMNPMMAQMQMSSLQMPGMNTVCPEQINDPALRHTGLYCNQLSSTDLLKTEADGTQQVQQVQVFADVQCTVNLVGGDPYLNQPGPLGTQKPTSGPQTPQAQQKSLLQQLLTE

[21] = repression of VP16-driven luciferase reporter – cell-based, luminescence, high throughput, counter-screen for SRC1 inhibitor project (AID 588824; in the data active means inhibition above about 25%); conditions: cell-based VP16 transactivation luciferase luminescence; at 3.6 µM; hits give high values
[22] = molecular target: Protein-arginine deiminase type-4 (Homo sapiens) (UniProt Q9UM07); assay: protein arginine deiminase 4 blockade, retest – biochemical, fluorescence polarization, confirmation (AID 488796;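 active means mean inhibition across replicates above the hit cutoff set by the earlier primary screen, cut at about 15% in these data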;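 further: inhibitors block active-site labeling by the probe so polarization falls; 0% = PAD4 with probe and DMSO and 100% = probe without PAD4 enzyme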); conditions: recombinant PAD4, RCA probe fluorescence polarization; at 6.36 µM; hits give high values
Sequence of Protein-arginine deiminase type-4 (Homo sapiens) (Q9UM07 whole entry, looked up): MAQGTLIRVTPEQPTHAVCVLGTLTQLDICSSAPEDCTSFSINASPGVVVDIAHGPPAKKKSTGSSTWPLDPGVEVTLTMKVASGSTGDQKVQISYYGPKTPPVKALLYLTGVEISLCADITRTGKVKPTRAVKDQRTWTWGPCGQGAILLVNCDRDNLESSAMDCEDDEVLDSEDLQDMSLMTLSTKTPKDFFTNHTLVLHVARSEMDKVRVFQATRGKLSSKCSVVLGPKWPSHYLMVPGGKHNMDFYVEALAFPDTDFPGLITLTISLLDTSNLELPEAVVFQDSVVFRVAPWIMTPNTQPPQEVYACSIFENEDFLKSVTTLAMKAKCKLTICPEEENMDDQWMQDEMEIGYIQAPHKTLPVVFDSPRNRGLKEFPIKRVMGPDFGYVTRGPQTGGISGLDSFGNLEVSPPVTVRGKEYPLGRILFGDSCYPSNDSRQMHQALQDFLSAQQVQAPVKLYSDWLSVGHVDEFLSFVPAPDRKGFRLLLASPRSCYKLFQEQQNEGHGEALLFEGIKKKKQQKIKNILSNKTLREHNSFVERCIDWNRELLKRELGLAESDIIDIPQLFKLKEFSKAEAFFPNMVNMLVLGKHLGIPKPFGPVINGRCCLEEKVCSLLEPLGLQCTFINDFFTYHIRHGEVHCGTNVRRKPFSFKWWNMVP

C=CCn1c(=S)[nH]c2scc(-c3ccco3)c2c1=O
inactive: inhibition [2] 23.3% | inhibition [3] 37.9% | inhibition [4] 14.1% | activation [5] 4.85% | inhibition [6] -24.4%
active: inhibition [1] 78.1% | inhibition [7] 75.9%

CCOC(=O)c1ccc(Nc2cc3ccccc3c(=O)[nH]2)cc1
active: inhibition [8] 53.9% | inhibition [7] 29.8%
inactive: activation [5] -1.62% | inhibition [6] 8.23%

CC(=O)c1nc2ccccc2n1Cc1ccccc1
inactive: activation [5] -0.46% | inhibition [6] 2.34% | inhibition [7] -4.4%

CC(=NCc1ccc2c(c1)OCO2)C1=C(O)c2ccccc2C1=O
inactive: activation [5] 0.56% | inhibition [6] -2.08% | inhibition [7] -0.38%

COC(=O)C1=C(C)N(C)C(=O)NC1c1ccc([N+](=O)[O-])o1 (stereo unspecified)
inactive: activation [5] 0.76% | inhibition [6] -3.75% | inhibition [7] 0.3%

Oc1cccc(/C=N/Nc2ccc(Cl)nn2)c1O
inactive: inhibition [10] 0.35% | inhibition [11] 7.85% | inhibition [14] 20.9% | inhibition [15] 7.26% | inhibition [16] 9.97% | inhibition [6] -36.1% | inhibition [7] 10.1%
active: inhibition [9] 93.5% | inhibition [4] 29.2% | inhibition [12] 42.9% | inhibition [13] 15.7% | inhibition [17] 26% | activation [5] 10.1%

c1ccc(C2=Nc3cccc4cccc(c34)N2)cc1
inactive: inhibition [1] 6.39% | activation [18] -0.31% | activation [19] 3.48% | activation [5] 4.54% | inhibition [6] -16.1% | inhibition [7] 8.24%

NC(=O)c1ccccc1NC(=O)c1ccccc1F
inactive: activation [5] 1.09% | inhibition [6] -4.33% | inhibition [7] -4.54%

O=C(CN(C(=O)c1csnn1)c1cccc(Cl)c1)NC1CCCC1
inactive: activation [5] -0.52% | inhibition [6] 2.68% | inhibition [7] 3.72%

Cc1oc2c(c1C(=O)N1CCOCC1)C(=O)c1ccccc1C2=O
inactive: inhibition [11] 29.9% | inhibition [20] -13.7% | inhibition [21] 6.29% | activation [5] -2.24% | inhibition [6] 11.3%
active: inhibition [7] 20.2%

CC(C)Cn1c(N)c(C(=O)NCc2cccs2)c2nc3ccccc3nc21
inactive: inhibition [11] -4.29% | activation [5] 3.66% | inhibition [6] -13.3% | inhibition [7] -3.17%

COc1ccccc1C1C(C#N)=C(N)Oc2c1c(-c1ccccc1)nn2-c1ccccc1 (stereo unspecified)
inactive: inhibition [1] -8.81% | inhibition [11] 12.6% | inhibition [22] 2.3% | activation [5] 0.86% | inhibition [6] -4.34% | inhibition [7] 1.22%
